PDI inh – blocks human protein disulfide isomerase activity. P07237. PDI insulin aggregation turbidity, A650, 90 min. inhibition, % at 10 µM. actives 0.052% (n = 350,000). AID 588391;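 active = mean inhibition across replicates of 30% or more, whatever share of single replicates reach that level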
CendR NRP1 mod – modulators of CendR peptide binding to human neuropilin-1; O14786; FAM-RPARPAR peptide binding to NRP-1, fluorescence polarization; inhibition, % at 25 µM; actives 0.85% (n = 360,000);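 active = inhibition or corrected inhibition above about 18%, plus a signal ratio from 0.5 to 1.5, limit read from the data, passing the limit was not always enough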
PglD DTNB – inhibitors of Campylobacter jejuni PglD acetyltransferase; actives 0.098% (n = 360,000); AID 602405; inhibition, % at 12.5 µM; purified PglD enzyme, DTNB colorimetric CoA detection; in the data active = inhibition above about 16%, passing the limit was not always enough
ERp5 inh – ERp5 (human) disulfide isomerase inhibition; actives 0.05% (n = 350,000); AID 651711; Q15084; inhibition, % at 9.99 µM; ERp5 insulin aggregation, absorbance 650 nm, 90 min;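 active = mean replicate inhibition above about 25%, with every replicate also reaching it, limit read from the data, passing the limit was not always enough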
ARNT-TACC3 inh – disrupts binding between human ARNT and TACC3. Q9Y6A5. AlphaScreen His-ARNT PAS-B/GST-TACC3 binding, luminescence; TACC3 fragment carries E629A point mutation. inhibition, % at 9.99 µM. actives 0.66% (n = 390,000);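 active = mean inhibition of replicates at least 50% and at least half of replicates each reaching 50%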;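 note: 0% = complete ARNT plus TACC3 wells and 100% = ARNT alone without TACC3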
ALR inh – inhibitors of human sulfhydryl oxidase ALR; purified ALR, DTT oxidation, H2O2 HRP-luminol luminescence; inhibition, % (test concentration not listed); actives 3.8% (n = 290,000);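 active = mean replicate inhibition above about 79%, with every replicate also reaching it, limit read from the data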
Target sequence (P55789 whole entry, looked up): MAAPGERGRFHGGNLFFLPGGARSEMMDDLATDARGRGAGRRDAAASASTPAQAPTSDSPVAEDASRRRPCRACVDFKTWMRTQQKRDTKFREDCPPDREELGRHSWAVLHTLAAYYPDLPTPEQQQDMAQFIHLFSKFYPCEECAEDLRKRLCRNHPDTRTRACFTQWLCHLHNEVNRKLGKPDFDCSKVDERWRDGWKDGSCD
Active calls of the source: *. The sample as a whole holds a higher share of hits than the screen did.

For CCOC(=O)N1CCC(NC(=O)CS(=O)Cc2nc(-c3ccc(Cl)cc3)oc2C)CC1 (stereo unspecified) the results were PDI inh 2.9, CendR NRP1 mod 9.5, PglD DTNB 1.9, ERp5 inh 3.6, ARNT-TACC3 inh -1.8 and ALR inh 98.7*.
`O=C(CSC1CCCCC1)N1CCN(c2ccccc2)CC1` gave PDI inh -5.9, CendR NRP1 mod 6.4, PglD DTNB 11.4, ARNT-TACC3 inh -8.3 and ALR inh 98.0*.
For COc1ccc(NC(=O)CSCC(=O)Nc2cccc3ncccc23)cc1 the results were PDI inh -5.7, CendR NRP1 mod 5.9, PglD DTNB 11.1, ERp5 inh 3.2, ARNT-TACC3 inh -4.4 and ALR inh 18.5.
Screening O=C(O)CN1C(=O)/C(=C\c2ccccc2OCc2ccc(Cl)cc2Cl)SC1=S returned PDI inh 15.7, CendR NRP1 mod -112.7, PglD DTNB 1.6, ERp5 inh -0.2, ARNT-TACC3 inh 25.5 and ALR inh 86.8*.
For C[C@@H]1CCCCO[C@@H](CN(C)C(=O)Nc2ccc(F)cc2)[C@H](C)CN([C@@H](C)CO)C(=O)c2cc(NC(=O)c3ccncc3)ccc2O1 the results were PglD DTNB 0.6, ERp5 inh -3.0 and ARNT-TACC3 inh 16.6.
`O=C(CSc1ccc2c(c1)OCCO2)Nc1ccc(Cl)cn1` gave PDI inh -7.2, CendR NRP1 mod 8.7, PglD DTNB 0.8, ARNT-TACC3 inh 0.2 and ALR inh 88.6*.
`Cc1onc(C(=O)Nc2sc3c(c2C#N)CCCC3)c1[N+](=O)[O-]` gave PDI inh 5.0, CendR NRP1 mod -4.9, ERp5 inh 2.9, ARNT-TACC3 inh -13.1 and ALR inh 89.7*.
Screening C/C=C/c1cnc2c(c1)C(=O)N([C@@H](C)CO)C[C@H](C)[C@H](CN(C)Cc1ccccc1)O2 returned PglD DTNB -1.4, ERp5 inh -4.0 and ARNT-TACC3 inh 4.8.
Screening CCCCCn1c(Br)nc2c1c(=O)n(CC(N)=O)c(=O)n2C returned PDI inh -1.5, CendR NRP1 mod 10.0, ARNT-TACC3 inh -14.1 and ALR inh 92.5*.
For NC(=O)NN=C1C2CCCC1C(c1ccccc1)NC2c1ccccc1 (stereo unspecified) the results were PDI inh -2.6, CendR NRP1 mod 44.8*, PglD DTNB -0.9, ERp5 inh -0.5, ARNT-TACC3 inh -0.7 and ALR inh 3.2.
Screening COc1ccc([Si](C)(C)[C@H]2[C@H](CCn3cc(CCO)nn3)O[C@@]3(C(=O)N(C)c4c(Br)cc(C)cc43)[C@@H]2C)cc1 returned PglD DTNB -1.5, ERp5 inh -1.2 and ARNT-TACC3 inh 33.5.
`C[C@H]1CN([C@@H](C)CO)C(=O)Cc2cc(NC(=O)Nc3ccc4c(c3)OCO4)ccc2O[C@@H]1CN(C)S(=O)(=O)c1ccccc1` gave ERp5 inh -1.0.
CCc1nc2c(OCc3ccccc3C)cccn2c1N(C)C(=O)CC(C)C was read as PDI inh -0.2, CendR NRP1 mod -3.4, PglD DTNB 1.3 and ERp5 inh -10.0.
Screening Cc1cc(=O)[nH]c(N/N=C/c2c(O)n(-c3ccccc3)c(=O)c3ccccc23)n1 returned PDI inh -10.4, CendR NRP1 mod -93.4, PglD DTNB -10.6, ERp5 inh -4.8 and ARNT-TACC3 inh 72.3*.
`CC(=O)Nc1ccc(SCc2csc(C)n2)cc1` gave PDI inh -2.9, CendR NRP1 mod -9.9, PglD DTNB 4.0, ERp5 inh 0.4 and ALR inh 98.7*.
Screening CN(C)c1ccc(C2N3CC4(C)CN2CC(C)(C3)C4O)cc1 (stereo unspecified) returned CendR NRP1 mod -2.2, PglD DTNB 1.7, ERp5 inh 0.4, ARNT-TACC3 inh 33.2 and ALR inh 99.0*.
For C[C@H](CO)N1C[C@H](C)[C@@H](CN(C)S(=O)(=O)c2ccc(C(F)(F)F)cc2)OCc2ccccc2-c2ccccc2C1=O the results were PglD DTNB -0.8, ERp5 inh 1.3 and ARNT-TACC3 inh -8.9.

Assay outcomes deposited in PubChem BioAssay by several laboratories.
